High-throughput results as filed in PubChem.
In the library only some 0.74% were active in any assay of this set; here they are far more common.
Glioma ERSR ind: qHTS for Inducers of the Endoplasmic Reticulum Stress Response (ERSR) in Human Glioma: qHTS. U87-MG GRP78 promoter luciferase reporter, 16 h. Potency, µM, without a hit: top-dose activation, actives largely listed as activators. AID 602332, 2012. 0.02% of 420,000 active; also: potency is read from the fitted curve at half-maximal effect; series mostly up to about 76 µM; % of control where 0% means no effect; nearly all actives have a fitted effect of over 35% in size
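ERSR induction read as luciferase luminescence (Bright-Glo, 10 min at room temperature) in stably transfected human U87-MG glioma cells exposed to compounds for 16 h, using GRP78 as sensor.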
LDHA inh: qHTS assay for inhibitors of human lactate dehydrogenase | purified LDHA, NADH/diaphorase-resazurin fluorescence; stronger effect = lower value | activity change, % (values are at about 110 or 230 µM) | 0.15% of 480,000 active | AID 1347041, 2019; in the data active = activity change below about -30%; inconclusive = mostly about -25% to -30%;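 also: plate controls were DMSO wells for no effect and wells without enzyme for full effect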
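Remaining NADH was detected by diaphorase (0.133 mg/mL) converting 37 µM resazurin to fluorescent resorufin, read at 0 and 20 minutes. The preceding 5-minute room-temperature reaction used 2 nM LDHA, 0.2 mM sodium pyruvate and 0.06 mM NADH at pH 7.4.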
PINK1 expr mod: A Quantitative High throughput Screen to Identify Chemical Modulators of PINK1 Expression. PINK1 immunofluorescence, high-content cytometry, 24 h. Potency, µM (top dose mostly 76.6 µM), inactives show at the highest dose activation (PINK1 increase), actives largely listed as activators. 0.2% of 410,000 active. AID 624263, 2012; active = well fitted activation curve with a large enough effect; inconclusive = small, poorly fitted or top-dose-only effect; cell line not stated here; also: potency is read from the fitted curve at half-maximal effect; % of control where 0% means no effect; nearly all actives have a fitted effect of over 65% in size
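Measures PINK1 amount and localization on or inside mitochondria by immunofluorescence. Stable cells get compounds at 5 concentrations for 24 hours before fixation and staining; CCCP controls included.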
Vif-APOBEC3F blk: qHTS for Inhibitors of Vif-A3F Interactions: qHTS; HeLa A3F-eYFP + Vif (tagged APOBEC3F with the HIV-1 protein that degrades it), YFP fluorescence increase; Potency, µM (titrated, usually from 46.1 µM), inactives show top-dose activity, negative = active; 0.2% of 390,000 active; AID 602313, 2012; also: potency is read from the fitted curve at half-maximal effect; % of control where 0% means no effect; nearly all actives have a fitted effect of over 65% in size
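Fluorescence increase (Ex 488/Em 500-530) after overnight compound treatment at 37 deg C flags inhibition of Vif-driven A3F-eYFP loss in stable HeLa A3F-eYFP/Vif cells seeded overnight beforehand.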
Akt phos inh: HTS Assay for Inhibitors of Akt Phophorylation: Primary Screen. AID 651550, 2012. activity change, % for hits at 50 µM. 0.32% of 360,000 active. Neuro2A IGF-stimulated pAkt S473 HTRF, 20 min; stronger effect = lower value; in the data active = activity change below about -80%; inconclusive = mostly about -51% to -80%; also: % is scaled to controls: 0 for no effect and ±100 for the full control effect
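Single-point screen (50 µM final compound) in Neuro2A cells stimulated 20 min with 6 nM IGF at 37 deg C. After lysis, Ser473-phosphorylated Akt read by HTRF (ex 330 nm, em 615/665 nm) as the 665/615 ratio.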
Vif-A3G inh: qHTS for Inhibitors of Vif-A3G Interactions: qHTS; DNA dC->dU-editing enzyme APOBEC-3G (Homo sapiens), Q9HC16; 0.076% of 410,000 active; Potency, µM (titrated, usually from 46.1 µM), for the others: at the highest dose activity, negative = active, most hits filed as inhibitors; AID 602310, 2012; HeLa A3G-eYFP + Vif (tagged APOBEC3G with the HIV-1 protein that degrades it), YFP fluorescence, overnight; also: potency is read from the fitted curve at half-maximal effect; % is scaled to controls: 0 for no effect and ±100 for the full control effect; nearly all actives have a fitted effect of over 60% in size
Target sequence (Q9HC16 whole entry, looked up): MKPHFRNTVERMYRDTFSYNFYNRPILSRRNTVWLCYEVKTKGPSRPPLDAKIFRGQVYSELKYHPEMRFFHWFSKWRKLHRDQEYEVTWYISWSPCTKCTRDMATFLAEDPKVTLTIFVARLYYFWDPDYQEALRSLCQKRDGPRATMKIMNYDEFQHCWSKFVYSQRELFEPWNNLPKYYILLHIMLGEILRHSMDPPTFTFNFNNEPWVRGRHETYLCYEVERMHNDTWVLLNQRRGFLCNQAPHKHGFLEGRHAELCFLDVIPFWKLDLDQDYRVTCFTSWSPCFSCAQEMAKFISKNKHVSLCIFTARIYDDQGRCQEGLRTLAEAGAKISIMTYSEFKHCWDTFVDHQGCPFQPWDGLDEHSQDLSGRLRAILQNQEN
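HeLa cells stably expressing Vif and C-terminally eYFP-tagged A3G, seeded overnight at 37 deg C, then exposed to compound by pintool overnight at 37 deg C. Rise in yellow fluorescence (Ex 488/Em 500-530, Acumen) marks blocked Vif-driven A3G degradation.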
Active calls of the source: *; i = inactive; ? = inconclusive; . = not tested or not shown. Unless noted, calls follow the shape of the dose curve; as a rule, active = well fitted curve in the direction sought with a large enough effect; inconclusive = small, poorly fitted or top-dose-only effect, or another doubt; inactive = no such curve, though single readings can be large; an effect the other way counts as inactive or inconclusive.

SMILES	Glioma ERSR ind	LDHA inh	PINK1 expr mod	Vif-APOBEC3F blk	Akt phos inh	Vif-A3G inh
Cc1onc(-c2ccccc2)c1C(=O)Nc1ncc([N+](=O)[O-])s1	-2%	-10	13µM*	-12%	i	-7%
C=CCc1c(C)nc(-c2ccccc2)nc1Nc1ccccc1O	-4%	-10	?	22µM*	i	?
CC(C)OC(=O)c1nc2ccccc2nc1N1CCN(c2ccccc2)CC1	.	2	.	.	.	.
c1ccc(CNc2c(-c3cccc(SC4CCCCC4)c3)nc3ccccn23)cc1	-4%	0	?	0%	i	-10%
c1cn2c(NC3CCCCC3)c(-c3ccc(SC4CCCCC4)cc3)nc2cn1	0%	2	5%	-6%	i	-8%
CCOc1cc(/C=N/O)ccc1OCc1ccc(Cl)cc1	.	2	.	.	.	.
O=C(Nc1ccc(-n2cccn2)c(F)c1)C1CCCN(C(=O)c2ccoc2)C1 (stereo not drawn)	.	-31*	.	.	.	.
COc1ccc(CNC(=O)C(C)c2ccc3cc(OC)ccc3c2)cc1 (stereo not drawn)	.	9	.	.	.	.
CCN(CC)CCN(C(=O)c1ccc2c(c1)CCCC2)c1nc2ccc(C)cc2s1	-3%	14	28µM*	?	i	-1%
Cc1ccc(NC(=O)CN2c3cccc4cccc(c34)S2(=O)=O)cc1S(=O)(=O)N1CCCCC1	.	11	.	.	.	.
CC(C)CNC(=O)[C@H](C)NC(=O)OCc1ccccc1	.	-1	.	.	.	.
COc1ccc(N/C=C/c2nc(SC)nnc2C)cc1	-4%	5	4%	22µM*	i	-18%
CC(C)c1ccc(-c2c(C#N)c(N)nc(SCC(=O)N3CCCCC3)c2C#N)cc1	-1%	-11	5%	-15%	i	0%
C#CCOc1ccc(/C=C2\SC(=S)N(Cc3cccnc3)C2=O)cc1	1%	2	11%	-24%	i	-9%
COc1cc(CN(C)CCc2ccccn2)cc(OC)c1OC	-4%	-31*	2%	-5%	i	-2%
Cc1cccc(OCCSc2nc3ccccc3n2CC(O)CO)c1 (stereo not drawn)	.	2	.	.	.	.
COC(=O)c1c(C)[nH]c(C(=O)OCC2CC2(Cl)Cl)c1C (stereo not drawn)	.	8	.	.	.	.
COc1ccc(-c2n(Cc3ccccc3)c3ccccc3[n+]2Cc2ccccc2)cc1	-4%	0	11µM*	-3%	i	5%
CCn1nc(-c2ccccc2)c2nc3ccccc3nc21	-4%	-4	15%	25µM*	i	13µM*
O=C(CSc1n[nH]c(-c2ccccn2)n1)Nc1ccc(Cl)cc1	-4%	1	0%	7.9µM*	i	-7%
Nc1ncnc2nc(SCc3ccccc3)[nH]c12	-4%	-4	2%	.	-113%*	-3%
Cc1noc(C)c1CSc1nnc(-c2c[nH]c3ccccc23)n1-c1ccc(Cl)cc1	-2%	-5	11%	0%	-115%*	-5%
Cc1ccc(CN2CCSCC2)cc1	-1%	-6	-1%	4%	i	1%
Nn1c(SCC(=O)Nc2ccc(S(=O)(=O)N3CCCC3)cc2)nnc1C(F)(F)F	-5%	-7	0%	-10%	-107%*	1%
O=C1/C(=C\c2cccc(O)c2O)SC(=S)N1Cc1ccccc1	1%	9	?	0%	i	-12%
SMILES	Glioma ERSR ind	LDHA inh	PINK1 expr mod	Vif-APOBEC3F blk	Akt phos inh	Vif-A3G inh
O=C(COc1c(F)c(F)cc(F)c1F)NC(=O)NC1CCCC1	-6%	-10	-2%	-1%	i	1%
COc1ccc(-c2nc3ccccc3n2Cc2ccccc2)cc1	3%	3	6%	-16%	i	-2%
O/N=C1\CCCc2c1nc(-c1ccc(F)cc1)n2O	.	3	.	.	.	.
CSc1ccccc1NC(=O)COC(=O)CCC(=O)c1ccc(F)cc1	-3%	-2	-1%	-1%	i	-1%
O=C(OCc1ccccc1)N1CCC2CC1c1cc(-c3cc4ccccc4o3)ccc12 (stereo not drawn)	-1%	-33*	13%	-2%	i	-3%
COC(=O)[C@H](C)NC(=O)Nc1ccc2oc(-c3cccnc3)nc2c1	.	7	.	.	.	.
